# Compound activity as filed in PubChem BioAssay.
# Pf Dd2 growth: blocks in vitro growth of P. falciparum Dd2 | Potency, µM (doses to about 28.9 µM), for the others: top-dose activity, negative = inhibition, most hits filed as inhibitors | actives 4.3% (n = 120,000) | P. falciparum Dd2 growth, SYBR Green, 72 h; active means well fitted inhibition curve with a large enough effect;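 further: plate controls were DMSO vehicle for no effect and reference drug for full effect; nearly all actives have a fitted effect of over 65% in size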
#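 Readout: SYBR Green fluorescence, 485 nm excitation, 535 nm emission, after ~16 h lysis at 37C. Before that, Dd2-infected red cells (2.5% hematocrit) grew 72 h with compound, 29 uM top final concentration.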
# * = called active by the depositor; i = inactive; [ ] = remark or other dose. This is one part of a sample in which hits are shown more often than they occur. Potency means the concentration at half of the fitted maximal effect.
SMILES,Pf Dd2 growth
NC(=O)[C@@H]1CCCN1C(=O)C1CCN(c2nc(-c3ccccc3)nc3c2CCC3)CC1,-20.5%
CCn1ccnc1CN1CCCC12CCN(c1ccc(C(F)(F)F)cn1)CC2,-7.1%
CCc1ccccc1S(=O)(=O)N1C[C@@H](F)C[C@H]1C(=O)N1CCCCC1,i
CN1C[C@H]2CN(Cc3cn(C)c4ccccc34)CCN2C1=O,-28.0%[44.1 µM]
COc1ccc(C2=NN(CC(=O)NCc3ccccc3Cl)C(=O)CC2)cc1,6.4%
N#Cc1ccc(OCc2nc3c(n2Cc2ccccc2)C(=O)N(CC2CC2)CCN3)cc1,10µM*
COc1nc2c(cc1CNC(=O)CN1CCOCC1)C(=O)N(C1CCCC1)C2,-6.8%
CCNC(=O)N(C1CC1)C1CCOC2(CCN(C(=O)Cc3ccccc3)CC2)C1 (centres undefined),1.9%
O=c1n(-c2ccc([N+](=O)[O-])cc2)nc2n1CCN(Cc1ccc(C(F)(F)F)cc1)C2,i
Cc1ccc(NC(=O)C2CC(=O)N(c3n[nH]c4cccc(F)c34)C2)cc1 (centres undefined),8.0%
COCCN1C(=O)c2[nH]nc(-c3cc(C)ccc3O)c2C1c1ccc(C(C)C)cc1 (centres undefined),8.91µM*
CCN(CC)C(=O)c1cc2c(s1)CCC(C(=O)Nc1ccc(OC)c(F)c1)C2 (centres undefined),i
Cc1cccc(N2CCN(C(=O)c3cn(CC(C)C)c(=O)c4c3c3ccccc3n4C)CC2)c1C,11.2µM*
O=C(Nc1ccccc1)N(Cc1ccc2c(c1)OCO2)C1CCN(Cc2ccccc2)CC1,-28.3%
CCOc1ccc(C2c3[nH]c4ccccc4c3CCN2C(=O)CSCc2ccc(F)cc2)cc1 (centres undefined),11.2µM*
Cc1cccc(CNC(=O)C2Cn3cccc3C(=O)N2Cc2ccccc2)c1 (centres undefined),-52.3%
Cc1cc(C(=O)N2CCC3(CCC(=O)N(CCCn4ccnc4)C3)CC2)c(C)o1,5.7%
CC1=NS(=O)(=O)N(C)C=C1C(=O)OCc1nc(-c2ccc(Br)cc2)no1,88.2%
O=C(N[C@@H]1CCC[C@@H]1C(=O)NC1CCCCCC1)c1ccncc1,-0.9%
C#CCN(C)Cc1nc(C2(O)CCN(CC3CC3)CC2)cs1,i
O=C(c1ccc2c(c1)OCO2)N1CCC(N2CCOCC2=O)CC1,3.7%
CC(C)c1ccc([S+](=O)([O-])c2nnn3c2nc(N2CCC(F)CC2)c2ccccc23)cc1,-27.7%
CS(=O)(=O)N1CCCN(C(=O)Cc2ccccc2)CCNC(=O)CC1c1ccccc1 (centres undefined),-2.9%
COc1cccc(NC(=O)[C@@H]2C[C@@H](c3ccc(F)cc3)N([S+](=O)([O-])c3cccnc3)C2)c1,i
O=C(NCc1ccc(F)cc1)c1cc(C2CC2)nc2onc(C3CCCN3)c12 (centres undefined),-12.1%
SMILES,Pf Dd2 growth
CN1C(=O)C2(SCC(=O)N2c2ccc(Cl)cc2)c2ccccc21 (centres undefined),i
COCC(=O)N[C@H]1CC[C@]2(C)CC[C@@H]([C@H](C)C(=O)N3CCCCC3)[C@H](O)[C@H]2[C@@H]1C,33.6%[44.1 µM]
CC(C)C[C@@H]1N[C@H](C(=O)N2CCN(C)CC2)Cc2cn(Cc3cccnc3)c3cccc1c23,-8.3%
O[C@@H]1[C@@H](Cn2cc(C3CC3)nn2)C[C@@H](NCc2ccc(F)cc2)[C@@H]1O,-38.1%[44.1 µM]
O=C(Nc1ccc(C2(C(=O)O)CCC2)cc1)C1CC1,0.4%
COc1ccccc1C(=O)N1CCCCCC1CN1CCc2ccccc2C1 (centres undefined),-17.3%
Cn1ncc(N2CCN(CC3(O)CCCNC3)CC2)cc1=O (centres undefined),-2.7%
Cc1nn(-c2ccccn2)c(C)c1[C@@H]1C=C[C@@H](NC(=O)CC(C)(C)CC(=O)O)C1,i
CCOC(=O)c1cc(-c2ccccc2)n(CCCC(=O)Nc2ccc(C)cc2Cl)c1C,i
O=C1NC2(CCN(Cc3cccnc3)CC2)COc2ccccc21,-13.3%[44.1 µM]
COc1ccc(NC(=O)C(=O)NCCc2ccc(OC)c(OC)c2)c(OC)c1,-16.1%
O=C(Cc1c(F)cccc1Cl)NC1CCc2nn(CC3CC3)c(=O)n2CC1 (centres undefined),19.9%
Cc1ccc(CNC(=O)CC2=C3CCCCC3NC2=O)cc1 (centres undefined),-4.0%
COc1ccccc1-c1nnc2n1C(C(=O)NCCc1ccc(Cl)cc1)CC2 (centres undefined),1.78µM*
O=C(NCc1ccccc1)c1ccc(CN2C(=O)NC3(CCOCC3)C2=O)cc1,25.9%
O=C(NCC1(c2ccccc2F)CCCC1)[C@H]1CCC[C@@H](O)C1,-12.0%
CNC(=O)[C@H]1C[C@H](Oc2ccccc2)CN1S(=O)(=O)Cc1ccccc1,8.8%
COCc1nc(CCNS(=O)(=O)c2cccc(OC)c2)no1,42.4%
COc1ccc([C@H]2CN(C(=O)c3nc(N)nc4c3CCCC4)C[C@@H]2N)cc1,-7.2%
O=C(Nc1ccc(F)cc1)N[C@H]1[C@H](O)[C@@H](N2CCOCC2)[C@@H]2OC[C@H]1O2,4.5%[44.1 µM]
CC(C)C(=O)N1Cc2ccccc2CC2(CCCCN2Cc2ccccn2)C1 (centres undefined),12.6µM*
Cc1ccc(NC(=O)C(=O)NCC(c2cccnc2)N2CCOCC2)cc1C (centres undefined),-16.1%
CN1[C@@H](CCC(=O)N2CCN(c3ccccc3)CC2)CNC(=O)[C@@H]2[C@H]1CCN2Cc1ccc(CO)o1,i
CCN1c2cc(C(=O)N3CCN(c4ccccc4)CC3)ccc2C(=O)N2CCCCC21 (centres undefined),i
Cc1ccccc1C(=O)N1CCC(c2nc3ccccc3s2)CC1,1.26µM*
SMILES,Pf Dd2 growth
C#CCNC(=O)C[C@@H]1C[C@@H](C(C)C)[C@H](CNS(=O)(=O)c2cccc(C#N)c2)C=C1C,11.2µM*
COc1cccc(C2Cn3nnc(-c4nc(-c5ccc(OC(C)C)cc5)no4)c3CO2)c1 (centres undefined),-20.4%
Cc1ccc(CNC(=O)CC2CCCN(c3cnn(CC4CC4)c(=O)c3)C2)cc1C (centres undefined),i
Cc1noc(C)c1S(=O)(=O)N1CCC2(CC1)NCCc1c2[nH]c2ccccc12,5.01µM*
CC(C)C(=O)NCc1ccc(C(=O)N2CCC3(CCNCC3)CC2)cc1,-14.8%
COc1cccc(NC(=O)c2ccc3c(c2)CCN3S(C)(=O)=O)c1,20.8%
O=C1Nc2ccc(Br)cc2C(=O)N2CCN(C(=O)C3CCNCC3)C[C@H]12,0.8%[44.1 µM]
CC(O)CN1CC2(CCC1=O)CCN(CCCn1ccnc1)CC2 (centres undefined),-0.2%
CC1(C)[C@H](Cc2cc(COc3ccccc3)on2)C[C@@H]1NC(=O)Nc1ccccc1,10µM*
FC(F)(F)SCCn1ccnc1-c1cc2n(n1)CCCNC2,-24.5%
Cn1cnnc1CC1CCN(C(=O)NC2CCCCC2)C1 (centres undefined),i
COc1ccc(CN2CCc3nc(C)nc(-c4ccc(O)cc4)c3C2)cc1,i
COCCNC(=O)c1ccc2c(c1)N(C)C(CC(=O)Nc1ccc[nH]c1=O)CO2 (centres undefined),-7.7%
CCC(=O)NCC1c2cc(OC)c(OC)cc2CCN1C(=O)Nc1ccccc1 (centres undefined),-5.3%
Cc1cnn(CCC(=O)NC2CCc3nnc(C)n3CC2)c1 (centres undefined),20.6%
O=C(NCC1Cn2cccc2CN1Cc1ccccc1)c1ccncc1 (centres undefined),-28.4%
Cc1noc(C)c1[S+](=O)([O-])N1CCCC2(CC(c3cccc(C(F)(F)F)c3)=NO2)C1 (centres undefined),i
COCCC(=O)N[C@H]1CC[C@]2(C)CC[C@@H]([C@H](C)C(=O)NCc3ccco3)[C@H](O)[C@H]2[C@@H]1C,-17.0%[44.1 µM]
CCOC(=O)c1c(C)oc2nc(C)nc(NCC3CCN(Cc4ccc(C)cc4)CC3)c12,7.08µM*
